Among all 5,500 compounds or so, about 2,000 (36%) were called active. Roughly 18% stayed inconclusive and do not appear here. Rule as the data show it: active = normalized growth mostly below about 0.91 (no sharp cut-off); inconclusive = no clear call, values can overlap the other calls; inactive = mostly above about 0.92. Some of the results follow.
Test: chemical genetic growth profiling, strain panel (AID 1159580);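 also: tested at 20 µM; growth read once vehicle control cultures reached saturation at 30 °C; 1 = growth at the plate median or of vehicle wells; lower values mean less growth of the strain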
Conditions: S. cerevisiae deletion strains, growth OD
[1] = locus YDL101C, strain DUN1, active compounds read low
[2] = locus YHR030C, strain SLT2, active compounds read low

Measured: normalized growth

CC(=O)c1ccccc1C(=O)c1ccc(C(C)(C)C)cc1
active: locus YLR113W, strain HOG1, active compounds read low 0.761 | locus YPL256C, strain CLN2, active compounds read low 0.85
inactive: locus YAR019C, strain CDC15, active compounds read low 0.961 | locus YBL105C, strain PKC1, active compounds read low 0.961 | locus YBR135W, strain CKS1, active compounds read low 0.957 | locus YBR136W, strain MEC1, active compounds read low 0.96 | locus YBR160W, strain CDC28, active compounds read low 0.959 | locus YDL017W, strain CDC7, active compounds read low 0.956 | locus YDL028C, strain MPS1, active compounds read low 0.961 | [1] 0.95 | locus YDL108W, strain KIN28, active compounds read low 0.964 | locus YDL132W, strain cdc53, active compounds read low 0.958 | locus YDL214C, strain PRR2, active compounds read low 0.969 | locus YDR052C, strain DBF4, active compounds read low 0.964 | locus YDR054C, strain cdc34, active compounds read low 0.957 | locus YDR226W, strain ADK1, active compounds read low 0.96 | locus YDR477W, strain SNF1, active compounds read low 0.969 | locus YER123W, strain YCK3, active compounds read low 0.982 | locus YER133W, strain GLC7, active compounds read low 0.953 | locus YFL009W, strain cdc4, active compounds read low 0.953 | locus YFL029C, strain CAK1, active compounds read low 0.953 | locus YFR003C, strain YPI1, active compounds read low 0.961 | locus YFR019W, strain FAB1, active compounds read low 0.981 | locus YFR028C, strain CDC14, active compounds read low 0.965 | locus YGR040W, strain KSS1, active compounds read low 0.967 | locus YGR052W, strain FMP48, active compounds read low 0.992 | locus YGR092W, strain DBF2, active compounds read low 0.954 | [2] 0.855 | locus YHR079C, strain IRE1, active compounds read low 0.918 | locus YHR082C, strain KSP1, active compounds read low 1.07 | locus YHR205W, strain SCH9, active compounds read low 1 | locus YIL147C, strain SLN1, active compounds read low 0.961 | locus YJL095W, strain BCK1, active compounds read low 0.999 | locus YJL128C, strain PBS2, active compounds read low 0.918 | locus YJL157C, strain FAR1, active compounds read low 0.984 | locus YJR016C, strain ILV3, active compounds read low 0.969 | locus YJR066W, strain TOR1 (second series), active compounds read low 0.989 | locus YJR066W, strain TOR1, active compounds read low 1.04 | locus YKL048C, strain ELM1, active compounds read low 0.939 | locus YKL067W, strain YNK1, active compounds read low 0.967 | locus YKL101W, strain HSL1, active compounds read low 0.976 | locus YKL193C, strain SDS22, active compounds read low 0.961 | locus YKL203C, strain TOR2, active compounds read low 0.989 | locus YLR133W, strain CKI1, active compounds read low 0.986 | locus YLR403W, strain SFP1, active compounds read low 0.985 | locus YML070W, strain DAK1, active compounds read low 0.953 | locus YMR001C, strain CDC5, active compounds read low 0.959 | locus YMR205C, strain PFK2 (second series), active compounds read low 0.981 | locus YMR277W, strain FCP1, active compounds read low 0.963 | locus YNL006W, strain LST8, active compounds read low 0.954 | locus YNL020C, strain ARK1, active compounds read low 0.99 | locus YNL161W, strain CBK1, active compounds read low 0.959 | locus YNL183C, strain NPR1, active compounds read low 1 | locus YNL207W, strain RIO2, active compounds read low 0.958 | locus YNL222W, strain SSU72, active compounds read low 0.966 | locus YNL307C, strain MCK1 (second series), active compounds read low 0.975 | locus YOL078W, strain AVO1, active compounds read low 0.967 | locus YOL136C, strain PFK27, active compounds read low 0.98 | locus YOR061W, strain CKA2, active compounds read low 0.975 | locus YOR119C, strain RIO1, active compounds read low 1.02 | locus YOR231W, strain MKK1, active compounds read low 0.949 | locus YOR329C, strain SCD5, active compounds read low 0.961 | locus YPL031C, strain PHO85, active compounds read low 0.961 | locus YPL153C, strain RAD53, active compounds read low 0.953 | locus YPL204W, strain HRR25, active compounds read low 0.96 | locus YPL209C, strain IPL1, active compounds read low 0.959 | locus YPR025C, strain CCL1, active compounds read low 0.96 | locus YPR106W, strain ISR1, active compounds read low 0.969 | locus YPR111W, strain DBF20, active compounds read low 0.946 | strain NNK1, active compounds read low 0.96 | strain TSCII, active compounds read low 0.955

COc1cccc(NC(=O)NC2Cc3ccccc3C2)c1
inactive: locus YAL013W, strain DEP1, active compounds read low 0.975 | locus YBR229C, strain ROT2, active compounds read low 0.998 | [1] 0.991 | locus YDL134C, strain PPH21, active compounds read low 0.989 | locus YDR150W, strain NUM1, active compounds read low 0.867 | locus YEL061C, strain CIN8, active compounds read low 1 | locus YGR078C, strain PAC10, active compounds read low 0.989 | [2] 0.929 | locus YHR087W, strain rtc3, active compounds read low 1 | locus YJL187C, strain SWE1, active compounds read low 0.998 | locus YJR043C, strain POL32, active compounds read low 0.982 | locus YJR075W, strain HOC1, active compounds read low 0.996 | locus YKL190W, strain CNB1, active compounds read low 0.996 | locus YLR039C, strain RIC1, active compounds read low 0.996 | locus YLR058C, strain SHM2 (second series), active compounds read low 0.992 | locus YLR085C, strain ARP6, active compounds read low 0.952 | locus YLR262C, strain YPT6, active compounds read low 0.96 | locus YML094W, strain GIM5, active compounds read low 0.992 | locus YMR219W, strain ESC1, active compounds read low 0.99 | locus YMR263W, strain SAP30, active compounds read low 0.927 | locus YMR307W, strain GAS1, active compounds read low 0.999 | locus YNL153C, strain GIM3, active compounds read low 0.994 | locus YNL298W, strain CLA4 (second series), active compounds read low 0.973 | locus YNL322C, strain KRE1, active compounds read low 1.01 | locus YNR030W, strain Alg12, active compounds read low 0.978 | locus YOL006C, strain TOP1, active compounds read low 0.937 | locus YPL055C, strain LGE1, active compounds read low 0.883 | locus YPL241C, strain CIN2, active compounds read low 0.986 | locus YPR135W, strain CTF4, active compounds read low 0.877

Source: PubChem BioAssay AID1159580 (chemical genetic matrix, 2015)
